Assay results: PubChem BioAssay AID686952 (The Scripps Research Institute Molecular Screening Center, 2013)
In all, about 3,200 compounds went through this assay and about 2,600 (81%) were called active. So high a share suggests a set chosen from earlier hits. These entries were drawn from the full list. A number with no mark means an inactive call.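 The calls were made as follows: active = activation above the all-compound mean plus 3 SD, ignoring values outside control-based bounds (cut at about 4.8% in these data); inactive = the rest.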

Test: EDANS-DABCYL substrate optical interference, artefact control for kallikrein-7 zymogen activator project, biochemical, fluorescence intensity, high throughput (AID 686952);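 also: value is the 4 h activation minus the activation read at time zero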
Settings: no enzyme, 4 h, at 7 µM, active compounds read high, solvent 0%, active enzyme control 100%

| SMILES | activation |
| --- | --- |
| O=C(Oc1c(-c2ccco2)oc2ccccc2c1=O)c1cccnc1 | 18.8% (active) |
| CCN1CCCC1CNC(=O)c1cc2cc(OC)c(OC)cc2[nH]1 (stereo not drawn) | 22.6% (active) |
| COc1nc(N=C(N)N)nc2c(C)cccc12 | 20.6% (active) |
| CCCCN(C)CCCNC(=O)c1cc(-c2cccs2)nc2ccccc12 | -40.9% |
| CN(C)CCN1CCN(c2cc(-c3cccc(Cl)c3)nc3ccnn23)CC1 | -1.14% |
| CC(=O)Nc1ccc(-c2cn3cccnc3n2)cc1 | 73.5% (active) |
| CCn1c(=N)c(C(=O)NCCCOC)cc2c(=O)n3cccc(C)c3nc21 | 74.4% (active) |
| Cc1nn(-c2ccccc2)c(C)c1NC(=O)COC(=O)c1cc(Cl)ccc1O | 23.3% (active) |
| COC(=O)c1ccc(C2C3=C(Nc4nnnn42)c2ccccc2OC3)cc1 (stereo not drawn) | 4.8% (active) |
| CC(=O)Nc1ccc(S(=O)(=O)NCC(=O)OCc2cc(=O)oc3ccc4ccccc4c23)cc1 | 209% (active) |
| CCOCCCNC(=O)c1cc2c(=O)n3ccccc3nc2s1 | 68.6% (active) |
| COC(=O)c1cnn2c(C(F)(F)F)cc(-c3ccco3)nc12 | 35.9% (active) |
| C[C@@H]1C(c2ccc(F)cc2)=NN(c2ccc(Br)cc2)[C@H]1C(=O)N1CCOC1=O | 26.5% (active) |
| CCOc1ccc(-n2c(SCC(=O)Nc3cc(C)c(NC(=O)c4ccccc4)cc3OC)nnc2-c2cccs2)cc1 | 19.4% (active) |
| CNc1cncc(-c2cccc(C(=O)N3CCOCC3)c2)n1 | 37.5% (active) |
| Cc1oc2nc(SCC(=O)Nc3ccc(S(N)(=O)=O)cc3)nc(NC(=O)c3ccccc3)c2c1C | 3.36% |
| C/C(=C\c1ccccc1)C1NC(=O)c2c(sc3c2CCCC3)N1 (stereo not drawn) | 14.5% (active) |
| CCN1CCN(C(=O)Cn2nc(C)n3c(cc4c(OC)cccc43)c2=O)CC1 | 29.8% (active) |
| CCCCCn1c(=O)c(C(=O)OCC)c(Cl)c2ccccc21 | -2.49% |
| Cc1cc2cc3n(c2nn1)N=C(Cl)CC3 | 37.9% (active) |
| CNC(=O)COC(=O)c1cc(-c2ccc(OC)cc2)nc2ccccc12 | 97.4% (active) |
| Cc1cc(C)c2nc3nc(C)cc(C)c3c(N)c2c1 | 70.4% (active) |
| O=c1oc2cc(O)ccc2cc1-c1ccc(F)cc1 | 80.8% (active) |
| FC(F)(F)Oc1ccc(-c2cn3cccnc3n2)cc1 | 36.4% (active) |
| CCN1CCN(C(=O)c2cc3cc4ccc(OC)cc4nc3s2)CC1 | -12.4% |
| COc1cc(/C=C/C(=O)Nc2ccc(OC)c(S(=O)(=O)N3CCOCC3)c2)ccc1OCC#N | 93.1% (active) |

| SMILES | activation |
| --- | --- |
| CN(C(=O)c1cc2c(=O)n3ccccc3nc2s1)C1CCCCC1 | 23% (active) |
| O=c1c(-c2ccccc2)coc2c(CN3CCOCC3)c(O)ccc12 | 15.3% (active) |
| Cc1c(C)c2c(OCC(=O)N[C@@H](C(=O)O)c3ccccc3)cc3c(c2oc1=O)CCC(C)(C)O3 | 49.4% (active) |
| COc1cccc(OCc2cc(/C=N/NC(=O)c3nc(Cl)c(Cl)c(N)c3Cl)ccc2OC)c1 | 59.5% (active) |
| COc1cccc(NC(=O)CN(C)C(=O)/C=C/c2cc(OC)ccc2OC)c1 | -114% |
| COC(=O)C1=NN(c2ccccc2)C2C(=O)N(c3ccccc3OC)C(=O)C12 (stereo not drawn) | 14.9% (active) |
| COc1ccc2oc(=O)c(C(=O)N3CCCC3)cc2c1 | 23.6% (active) |
| Cc1cccn2c(=O)c3cc(C#N)c(=NC(=O)c4cccnc4)n(CC4CCCO4)c3nc12 (stereo not drawn) | -72.9% |
| COC(=O)Cc1nc2c(N)nc(N)nc2[nH]c1=O | 16.8% (active) |
| CCc1nc(Nc2ccc(NC(C)=O)cc2)c2oc3ccccc3c2n1 | 218% (active) |
| COc1cc(/C=N\NC(=O)c2nonc2N)c(OC)cc1Br | 74% (active) |
| COc1ccc(CCNC(=O)Nc2ccc3c(c2)c(=O)n(C)n3C)cc1OC | 22.7% (active) |
| CC(C)(C)C(=O)Nc1ccc(-c2cn3cccnc3n2)cc1 | 80.3% (active) |
| CN(C)CCCn1c(N)c(C#N)c2nc(C#N)c(C#N)nc21 | 46.2% (active) |
| COC(=O)c1cc(N2CCNCC2)nc2ccccc12 | 33.6% (active) |
| CC1CC(C)CN(S(=O)(=O)c2cccc(C(=O)N3C(=O)c4cccc(N)c4C3=O)c2)C1 (stereo not drawn) | 228% (active) |
| O=C(NCCN1CCOCC1)c1cc(-c2cccs2)nc2ccccc12 | 31.9% (active) |
| CC(=O)Nc1cc2ccc(OC(C)=O)cc2oc1=O | 127% (active) |
| CC(C)Cc1nc(Nc2ccc(S(=O)(=O)N3CCCC3)cc2)c2nnn(Cc3ccccc3)c2n1 | 38.6% (active) |
| Cc1cc2c(nc1C)CCCN2C | 2.55% |
| COc1cc2c(cc1OC)CC1(CCCCC1)N=C2 | 44.6% (active) |
| O=C(OC1CCOC1=O)c1ccc(-c2nc3ccccc3s2)s1 (stereo not drawn) | 13.6% (active) |
| CC(C)=NN1C(=O)c2ccccc2NC1(C)C | 24.5% (active) |
| Oc1ccc2ccc3cccc[n+]3c2c1 | 38.2% (active) |
| COc1cc2c(cc1OC)C(C(C)C)=NC(C)(C)C2 | 72.2% (active) |
| COc1ccc(CNC(=O)COC(=O)C2=Cc3ccccc3OC2)cc1 | 11.3% (active) |

| SMILES | activation |
| --- | --- |
| CCOc1c2ccc(C(=O)NCc3ccc4c(c3)OCO4)cc2nn1C | 4.67% (active) |
| COCc1cc(=O)[nH]c2cc(NC(=O)C(F)(F)F)c(C)cc12 | 232% (active) |
| CN(C)C(=O)c1coc2nc3ccccc3nc12 | 110% (active) |
| COc1ccc2nc(Nc3nc4cc5c(cc4s3)OCCO5)sc2c1 | -11.5% |
| CCOc1ccccc1C1C(C(=O)OC)=CN(C)C=C1C(=O)OC | -18% |
| Cc1ccsc1-c1cc(C(=O)O)c2c(ccc3ccccc32)n1 | 21.4% (active) |
| O=C(O)c1ccc2c3c(cccc13)C(=O)N(OS(=O)(=O)c1ccccc1)C2=O | 103% (active) |
| Nc1ccc2nn(-c3ccc(Cl)cc3)nc2c1 | 62.1% (active) |
| O=C1NC(c2cccc(Cl)c2)Nc2ccccc21 (stereo not drawn) | 18.9% (active) |
| Clc1ccc(-c2cccc3nccn23)cc1 | 11.3% (active) |
| CC1CCCN(C(=O)c2cc(-c3ccco3)nc3ccccc23)C1 (stereo not drawn) | 35.5% (active) |
| CCOC(=O)NN1C(=O)c2ccccc2NC1c1cccc(O)c1 (stereo not drawn) | 20.4% (active) |
| CN(CCc1ccccn1)S(=O)(=O)c1ccc2c3c(cccc13)C(=O)N2 | 71.8% (active) |
| Nc1ccccc1-c1nc2ccncc2[nH]1 | 5.73% (active) |
| CC(OC(=O)c1ccccc1NCCO)C(=O)Nc1ccnn1C(C)C (stereo not drawn) | 29.3% (active) |
| N#CC1=C(N)Oc2c(sc3ccccc23)C1c1ccco1 (stereo not drawn) | -21.2% |
| CC1(C)CN(c2ccc(-c3ccnc4ncnn34)cc2)C1=O | 68.4% (active) |
| Cc1cc(=O)oc2c3c(cc(OCC(=O)NCCC(=O)N[C@@H](C)C(=O)O)c12)OC(C)(C)CC3 | 65.1% (active) |
| Cc1ccc(C2Nc3ccccc3C(=O)N2CCN2CCNC2=O)cc1 (stereo not drawn) | 19.4% (active) |
| Cn1cccc1/C=N/NC(=O)CNc1cccc2ccccc12 | 1.38% |
| CCN(CC)CCCNC(=O)c1cc2c(=O)[nH]c3ccc(C)cc3c2s1 | 12.5% (active) |
| CC(=O)Nc1nc2ncccn2c1-c1ccc(C(F)(F)F)cc1 | 41.3% (active) |
| COc1ccc(-c2cn3cccnc3n2)cc1 | 79.8% (active) |
| CC(=O)Oc1ccc2c(C)c(CC(C)O)c(=O)oc2c1 (stereo not drawn) | 80% (active) |
| COCCN(CCOC)c1nc(N)c2c(N)nc3c(c2c1C#N)CC(=O)N3Cc1ccc(Cl)cc1 | -34.7% |
| CN1c2ccccc2-c2nc3ccccc3n2C1c1ccco1 (stereo not drawn) | 11.9% (active) |
